Measured values as given in PubChem BioAssay AID1259343 (VanderVen Lab, College of Veterinary Medicine, Cornell …, 2017).
Among all 6,200 compounds or so, about 2,900 (47%) were called active. The set was probably picked from earlier hits. The list shows a part of the results. Values without a mark were called inactive. Cut-off read from the data, not from the text of the source: active = inhibition above about 50%; inactive = the rest.

Experiment: Mycobacterium tuberculosis growth inhibition, primary screen (AID 1259343)
Conditions: inhibition: at 10 µM, active compounds read high; outcome: 10 uM

Structure (SMILES) | inhibition
Cc1nc2sc3c(c2c(=O)n1NC(=S)NC(=O)C12CC4CC(CC(C4)C1)C2)CCCC3 | 67.3% (active)
O=c1ccc(-c2cccc([N+](=O)[O-])c2)nn1Cc1c(F)cccc1Cl | 21.1%
Cc1ccccc1Cn1c(C)c(C(=O)NCc2ccccc2C(F)(F)F)sc1=O | 65.1% (active)
CNC(=O)c1ccc2n1CCN(C(=O)OCc1ccccc1)C2C (stereo unspecified) | 16.2%
Cn1ccc(NS(=O)(=O)/C=C/c2ccc(Cl)cc2)n1 | 41.7%
COc1ccccc1CC(=O)NC1CCSc2ccccc21 (stereo unspecified) | -22.7%
O=[N+]([O-])c1ccc(C=NNc2ccnc3cc(Cl)ccc23)o1 | 99.4% (active)
CCOc1ccc2oc(C(=O)NC(C)(C)CC)c(C)c2c1 | 64% (active)
Cc1ccc(OCc2cc(C(=O)N(C)Cc3csc(-c4ccccc4)n3)no2)cn1 | 73% (active)
Cc1cc2c(=O)n(Cc3ccco3)c(SCC(=O)c3cccs3)nc2s1 | 85.2% (active)
Nc1cccc(-c2cc(Nc3ccc(Oc4ccccc4)cc3)ncn2)c1 | 9.35%
Oc1ccc2ccccc2c1C=NNC1=NCCC1 | 27.5%
O=c1cc(CSc2ccc(Cl)cc2)nc2nc[nH]n12 | 30%
COc1cc(C(=O)NC2CCOc3ccccc32)cc2c1OCCO2 (stereo unspecified) | 41.9%
CN(Cc1ccc(Cl)cc1Cl)C(=O)C1CCN(c2ccccc2[N+](=O)[O-])CC1 | 45%
O=C(N1CCc2ccccc2C1)N1c2ccccc2Sc2ccccc21 | -20%
O=C(C=Cc1cccs1)NC1CCCCCC1 | 61.3% (active)
Cc1ccc(-c2cc(C(=O)N(CCN(C)C)Cc3ccccc3)n(-c3ccccc3)n2)cc1C | 27.2%
O=C(NCC(O)COc1cccc(Cl)c1Cl)C1CC1c1ccco1 (stereo unspecified) | 12.8%
CN(CC(=O)c1cccc(Br)c1)C1CCCCC1 | 13.2%
Cc1ccc(OCc2cc(C(=O)NCc3cc4ccccc4[nH]3)no2)cc1C | 24.7%

Structure (SMILES) | inhibition
CN(Cc1c(F)cccc1Cl)c1cncc(-n2cccn2)n1 | 83.7% (active)
CC1(C)C2CCC1(C)C(NC(=O)Nc1nnc(C3CC3)s1)C2 (stereo unspecified) | 41%
Cc1nc(SCC(=O)C23CC4CC(CC(C4)C2)C3)nc(C)c1C | 45%
O=C(c1ccc(-c2ccccc2)cc1)C1CCCN(Cc2ccncc2)C1 (stereo unspecified) | inactive
CCC1C=CCN1C(=O)c1cc(COc2ccc3sc(C)nc3c2)on1 (stereo unspecified) | 94.8% (active)
COc1ccc(NC(=O)c2ccc3c(c2)CCCC3)cn1 | 97.6% (active)
CCCCCCNC(N)=S | 72.8% (active)
O=C(CSc1ncnc2c1oc1ccccc12)Nc1ccc2c(c1)OCO2 | 47.2%
CCc1ccc(OCCCn2c(CO)nc3ccccc32)cc1 | 77% (active)
Clc1ccc(Cl)c(SCCc2ccccn2)c1 | 73.3% (active)
CSCCC(=O)N1CCC(C(=O)Nc2cccc(-c3cccc(Cl)c3)c2)CC1 | 88% (active)
C[CH2][Hg][S]c1ccccc1C(=O)O | 102% (active)
C=C1N(C)c2cc([N+](=O)[O-])c(N)cc2C1(C)C | 64.8% (active)
Cn1ccnc1Sc1nc(-c2ccccn2)nc2scc(-c3ccccc3)c12 | 77.2% (active)
CCC1CCCCN1S(=O)(=O)c1ccc(C(=O)Nc2nnc(CSC)o2)cc1 (stereo unspecified) | 99.6% (active)
O=C(Nc1cccc(-c2cccc(Cl)c2)c1)C1CCN(C2CCOCC2)CC1 | 88.7% (active)
COc1ccc(F)cc1C(=O)C1CCCN(C(=O)Nc2ccc(SC)cc2)C1 (stereo unspecified) | 2.1%
CC(C)c1ccc(C2NC(=O)C(O)=C2C(=O)c2cccs2)cc1 (stereo unspecified) | 29%
COc1cccc(-c2cc(C(=O)O)n3nc(-c4ccccc4)cc3n2)c1 | 104% (active)
CCCC(=O)Oc1c(S(=O)(=O)c2ccc([N+](=O)[O-])cc2)c(C)nn1-c1ccccc1 | 28.6%
CC[n+]1c(C)csc1Nc1ccc(N=Nc2ccccc2)cc1 | -14.7%

Structure (SMILES) | inhibition
Cc1noc(-c2cc(Br)cc(Br)c2O)n1 | 101% (active)
NC(=O)CSc1ccc(-c2cccc(CN3CCOCC3)c2)cc1 | 54.4% (active)
Cc1nc(-n2nc(-c3ccco3)cc2NC(=O)CC(C)C)[nH]c(=O)c1C | 101% (active)
O=C1CCC2(CCCO2)CCN1Cc1ccc(C(F)(F)F)nc1 (stereo unspecified) | -2.37%
CC(C)N1C(=O)C(=Cc2ccc(O)cc2)SC1=S | 36.9%
CC(C)(C)c1ccc(C2=NC(=Cc3ccc4c(c3)OCO4)C(=O)O2)cc1 | -19.9%
O=C1CCC(C(=O)N(Cc2ccc(F)cc2)c2nc(-c3ccccc3)cs2)=NN1 | 64.5% (active)
COc1ccc2c(c1)OCC(C(=O)C(C#N)c1nc3ccccc3o1)C2 (stereo unspecified) | 99.3% (active)
CC(C)(C)c1ccc(Cn2cnc([N+](=O)[O-])n2)cc1 | 65.2% (active)
Cc1ccccc1OCC(=O)N1CCOC(COc2cccc(C(F)(F)F)c2)C1 (stereo unspecified) | 6.21%
OCc1ccc(-c2ccc(-c3ccc(CO)s3)o2)s1 | 48.6%
O=C(NCCc1ccco1)c1ccc(C2SCCS2)cc1 | 77.9% (active)
CCCc1ccc(C(O)c2ncc(-c3ccccc3F)[nH]2)cc1 (stereo unspecified) | 21.1%
Cc1ccccc1CNc1cccc([N+](=O)[O-])c1 | 35.8%
NC(=NS(=O)(=O)c1ccc(Cl)cc1)c1ccc(Cl)cc1 | 15.6%
COc1ccc2c(=O)c3c(oc2c1)C(=O)N(c1nccs1)C3c1ccccc1 (stereo unspecified) | 11.9%
CCOc1ccc(NC(=O)Cc2ccc(C)s2)cc1 | 59.7% (active)
Cc1cc(=O)[nH]c(-n2nc(C3CC3)cc2NC(=O)c2cccs2)n1 | 100% (active)
CCCCn1c(O)c(C=Nc2ccc(CC)cc2)c(C)c(C#N)c1=O | 24.8%
